Screens: PubChem BioAssay, Broad Institute
RAD54 branch: RAD54 (human) branch migration inhibition; Q92698; RAD54 Holliday junction branch migration, FAM/BHQ fluorescence; 0.14% of 360,000 active; inhibition, % at 10.4 µM;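 active = mean normalized replicate activity at least 40 and at least half of replicates scoring 40 or more; inconclusive = only one of the two criteria met; inactive = mean below 40 and under half of replicates reaching 40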;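 also: 0% = median of neutral control wells and 100% = median of positive control wells; inhibitors cause a drop in the FAM fluorescence signal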
N-glyco inh: blocks N-linked glycosylation in D54 reporter cells. D54 ERlucT glycosylation luciferase reporter, 24 h; percent of 100 nM tunicamycin response. AID 588692. 0.23% of 360,000 active. reporter increase, % at 12.5 µM;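 active = mean luciferase reporter signal, scaled so untreated is 0 and the glycosylation-blocking control 100, at or above a set limit in every replicate; inconclusive = mean reaches the limit but not every replicate does; inactive = mean below the limit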;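 also: luciferase carries N-glycosylation sites so blocking glycosylation raises the light; 0% = median of neutral control wells and 100% = median of 100 nM tunicamycin wells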
RAD52 anneal inh: blocks human RAD52 DNA annealing; 0.46% of 360,000 active; recombinant RAD52 DNA annealing, FRET fluorescence; inhibition, % at 18.7 µM;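 active = every replicate showing at least 50% inhibition; inconclusive = mean inhibition at least 50% but not in every replicate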
Casp6 inh: inhibitors of human caspase-6 | P55212 | purified caspase-6, Z-VEID-R110 cleavage fluorescence | inhibition, % at 12.5 µM | 0.53% of 350,000 active | AID 686996;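 active = mean inhibition across replicates at least about 35%, with every replicate also reaching that limit, limit read from the data; inconclusive = only one of the two criteria met; inactive = neither criterion met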;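 also: 0% = median of neutral control wells and 100% = no fluorescence left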
MLL AF4-AF9 inh: inhibitors of human MLL-AF4/AF9 interaction. inhibition, % at 10 µM. P42568. 0.47% of 350,000 active. AID 651704. AlphaScreen, biotin-AF4 peptide binding to FLAG-AF9;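 active = every replicate reaching a set inhibition limit, whatever the replicate mean, cut at about 25% in these data; inconclusive = mean inhibition reaches that limit but some replicates miss it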;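 also: 0% = plate neutral control median and 100% = total signal loss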
Target sequence (P42568 whole entry, looked up): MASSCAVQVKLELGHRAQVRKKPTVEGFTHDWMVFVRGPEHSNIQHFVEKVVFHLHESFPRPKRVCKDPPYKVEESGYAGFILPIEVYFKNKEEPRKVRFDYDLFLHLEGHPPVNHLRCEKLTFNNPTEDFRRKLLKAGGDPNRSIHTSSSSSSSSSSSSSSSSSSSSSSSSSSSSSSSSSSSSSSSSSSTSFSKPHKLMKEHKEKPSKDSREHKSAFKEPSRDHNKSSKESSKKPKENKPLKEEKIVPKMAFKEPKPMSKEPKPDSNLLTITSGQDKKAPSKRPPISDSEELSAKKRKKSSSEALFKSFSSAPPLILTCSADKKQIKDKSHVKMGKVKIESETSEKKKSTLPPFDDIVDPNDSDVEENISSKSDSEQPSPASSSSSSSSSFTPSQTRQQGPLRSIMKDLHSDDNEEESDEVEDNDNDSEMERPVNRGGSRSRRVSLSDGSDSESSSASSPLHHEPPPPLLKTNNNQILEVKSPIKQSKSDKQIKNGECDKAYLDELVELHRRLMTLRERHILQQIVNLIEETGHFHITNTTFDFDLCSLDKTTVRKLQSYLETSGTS
* hit, by the source's call; ? = inconclusive; nt = not tested or not shown. Most compounds without a hit are left out; they make up all but 1.2% or so of the library.

SMILES	RAD54 branch	N-glyco inh	RAD52 anneal inh	Casp6 inh	MLL AF4-AF9 inh
COc1ccc(C2N(c3ccc(Cl)cc3)N=C(C(C)=O)N(C)N2C(C)=O)cc1 (centres undefined)	nt	-8	-10	1	28*
COc1cccc(NC(=O)Nc2ccc3c(c2)C(=O)N(C)[C@H]2CC[C@@H](CC(=O)NCCc4ccccc4)O[C@H]2CO3)c1	-2	nt	-11	2	5
CCOC(=O)c1c(C)oc2ccc(O)c(CN(C)C)c12	-2	-1	nt	nt	nt
CCCCC(=O)NC(c1ccccc1Cl)c1ccc2cccnc2c1O (centres undefined)	-7	-10	1	2	2
CN(C)C(=O)C[C@@H]1C=C[C@H](NC(=O)Nc2cccc(F)c2)[C@@H](CO)O1	-16	nt	5	-13	-11
O=C(O)CCCNC(=O)/C=C/c1ccco1	nt	4	17	60*	-42
CN(C)c1ccc(C(CNC(=O)c2ccccc2F)c2c[nH]c3ccccc23)cc1 (centres undefined)	nt	0	-4	-5	7
COc1ccc(C=CC(=O)c2ccc(OCc3ccccc3)c(OC)c2)cc1OC	2	10	-6	nt	-1
Nc1ccc(N=Nc2ccccc2)c(N)n1	9	-2	11	5	34*
C#CCOCCOCCOCCNc1nc(N2CCN(C(=O)[C@H](CCCCN)n3cc(CN)nn3)CC2)nc(N2CCN(C(=O)[C@H](CCCCN)n3cc([C@@H](N)CC(N)=O)nn3)CC2)n1	-36	-2	44	-287	40*
CO[C@H]1CN(C)C(=O)c2cc(NC(=O)C3CC3)ccc2OC[C@H](C)N(C(=O)c2ccccc2)C[C@H]1C	-5	nt	8	70*	1
CCOc1ccc(NC(=O)c2ccc3c(SCC(=O)O)c4c(nc3c2)CCCC4)cc1	nt	0	-20	3	-4
CCS(=O)(=O)C1=NN2C(=N)/C(=C\c3ccc(OS(=O)(=O)c4ccccc4)cc3)C(=O)N=C2S1	-15	2	nt	nt	nt
Cc1ccc(S(=O)(=O)N[C@@H]2CC[C@H](CCNC(=O)C3CCCC3)O[C@H]2CO)cc1	-15	nt	2	-1	0
CC1CCN(C(C(=O)Nc2ccc3c(c2)OCO3)c2ccccc2)CC1 (centres undefined)	5	0	-2	-3	52*
COC(=O)CCCCC1SCC2NC(=O)NC21O (centres undefined)	nt	1	-34	0	54*
O=C(c1ccccc1)[C@H]1CC=CC[C@H]1C(=O)O	11	2	nt	nt	nt
CN=c1sc(C(=O)Nc2cccc(Cl)c2)cc(=O)n1C	-32	31*	nt	nt	nt
CC(C)NC(=O)Nc1ccc2c(c1)C(=O)N([C@@H](C)CO)C[C@@H](C)[C@H](CN(C)C(=O)c1ccncc1)OCCCC[C@@H](C)O2	10	nt	-10	-3	-2
CC1CCN(S(=O)(=O)c2cnc(Cl)c(Br)c2)CC1	nt	-2	-17	-2	27*
COc1ccc(C(CCNCc2ccc(OC(C)C)cc2)C(C)C)cc1 (centres undefined)	5	-8	-6	-4	?
CC(C)NC(=O)N(C)C[C@H]1OCCCC[C@@H](C)Oc2ccc(N(C)C)cc2C(=O)N([C@H](C)CO)C[C@H]1C	-6	nt	-33	0	5
COc1ccc(O)c(C(=O)c2cc(C#N)c(=O)n(-c3ccc(Cl)cc3)c2)c1	nt	3	-33	3	29*
COc1ccc(N2CCN(C(=O)CCNS(=O)(=O)c3ccc(C)cc3)CC2)cc1	8	2	-5	36*	4
Cc1cccc(-c2n[nH]c(S(C)(=O)=O)c2C#N)c1	nt	0	-9	18	97*
SMILES	RAD54 branch	N-glyco inh	RAD52 anneal inh	Casp6 inh	MLL AF4-AF9 inh
COc1ccc(C2NC(=S)NC3=C2CCCC3=C2SCCS2)cc1 (centres undefined)	-6	593*	-12	-2	-2
O=C(O)c1cc(-c2ccc(/C=C3\NC(=O)N(c4ccccc4)C3=O)o2)ccc1Cl	-11	1	-69	25	-3
Cc1nnc(SCC(=O)NC2CCCCCC2)n1C(C)C	0	1	-6	44*	-1
C[C@@H]1CN([C@H](C)CO)C(=O)c2cc(C#CC3CC3)cnc2O[C@H]1CN(C)C(=O)Cc1ccccn1	-2	nt	-9	-1	-3
COc1ccc(NC(=O)N2CCCCN3[C@H](CO)[C@H](c4ccc(C#Cc5ccccc5)cc4)[C@H]3C2)cc1	4	nt	95*	-1	8
NC(=O)CC(NC(=O)Cc1cccc2ccccc12)c1ccc(NC2CCC2)c([N+](=O)[O-])c1 (centres undefined)	0	3	-33	2	-4
Cc1c(Cl)cccc1Nc1nc(N)nc(CN2CCc3ccccc3C2)n1	-4	44*	nt	nt	nt
O=C(Nc1ccccc1F)N1C[C@@H]2N[C@H](C1)C2c1ccc(/C=C/c2ccccc2)cc1 (some centres undefined)	nt	nt	69*	-1	8
CCN1CCN(C2=C(NS(=O)(=O)c3ccccc3)C(=O)c3ccccc3C2=O)CC1	-6	3	-6	48*	9
COc1ccc(/C=N/Nc2cc(C)nc3ccccc23)cc1	97*	-7	91*	-6	17
C[C@H]1CN([C@@H](C)CO)C(=O)Cc2cc(N(C)C)ccc2O[C@H]1CN(C)Cc1ccc(Oc2ccccc2)cc1	-20	nt	6	1	48*
COc1nc(C)c2cc(C)oc2n1	nt	1	-4	51*	-9
Cc1noc(C)c1S(=O)(=O)N(C)C[C@H]1Oc2ccc(NC(=O)CCCCCC(=O)Nc3ccccc3N)cc2CC(=O)N([C@H](C)CO)C[C@@H]1C	nt	nt	-10	0	0
COCCn1c(-c2ccc(OC)cc2)nc2ccccc21	nt	1	nt	nt	nt
COc1cc2nc(NCC3CCCO3)n3nc(-c4cccnc4)nc3c2cc1OC (centres undefined)	29	0	nt	nt	nt
C[C@@H]1CN([C@H](C)CO)C(=O)c2cc(NC(=O)c3ccncc3)ccc2O[C@@H](C)CCCCO[C@H]1CN(C)C(=O)Nc1ccc(F)cc1	-3	nt	15	-1	0
O=C(Cc1ccncc1)NCC[C@H]1CC[C@@H](NC(=O)C2CC2)[C@@H](CO)O1	-6	nt	-50	-2	1
CC1(C)Cc2c(c(N3CCOCC3)nc3sc4c(NCC5CCCO5)nnnc4c23)CS1 (centres undefined)	-30	-3	-10	-1	26*
O=C(/C=C/c1ccco1)NC(=S)Nc1cccc(C(=O)O)c1	-14	0	-131	36*	-2
O=[N+]([O-])c1cccnc1C1OCCO1	-15	-2	-6	2	-4
COc1cccc(-c2ccc3c(c2)[C@@H]2[C@@H](CCN2C(=O)Nc2ccccc2OC)[C@@H](CO)N3C)c1	16	nt	60*	-2	-1
